# Measurements taken from PubChem BioAssay (Tox21).
# Values without a mark were called inactive. The source made the active and inactive calls. The call rests on the fitted dose curve; in most records, active means well fitted curve in the direction sought with a large enough effect in the repeat runs; inconclusive means weak or mixed curves; inactive means flat fitted curve, though single readings scatter.
# Test: qHTS assay to test for compound auto fluorescence at 590 nm (red) in HEK293 cells (AID 720679)
# Conditions: red autofluorescence 540/590 nm; series mostly up to 91.3 µM; fluorescence, % of fluorescent control: at the top concentration
# Text: National Center for Advancing Translational Sciences [NCATS]
# NIH Chemical Genomics Center [NCGC]
# U.S. Environmental Protection Agency [EPA]
# National Institutes of Environmental Health Sciences [NIEHS]
# National Toxicology Program [NTP]
# U.S. Food and Drug Administration [FDA]
# Compound auto fluorescence often interferes with screening of the compound library against various biological targets and signaling pathways. Some of these compounds may have fluorophoric properties. Such properties may interfere with the assay outputs resulting in false positives and/or negatives. To decrease such complications and ensure the compound activities are relevant in terms of biological response, the Tox21 10K compound library was screened for auto fluorescence.
# From the fluorophores used as reporter signals in our screening assays, the auto fluorescence equivalencies of compounds against three fluorophores have been evaluated: Triamterene, Fluorescein and Rose Bengal sodium for blue, green and red fluorescence, respectively. The fluorescence intensities were measured using Excitation/Emission wavelengths at 405/460nm, 485/535nm and 540/590nm for blue, green and red labels, respectively. This assay includes the red fluorescence data.
# Tox21 Assay Protocol Summary:
# 2,000 HEK293 cells in 5 uL of culture medium containing 10% dialyzed FBS per well were dispensed into black wall/clear bottom 1536-well plates using a Multidrop Combi Dispenser (Thermo Scientific). The assay plates were incubated for 4-5 hr at 37C to allow cell attachment to the well bottom, followed by the transfer of 23 nL compound or DMSO vehicle by a pintool work station (Kalypsys, San Diego, CA). After the assay plates were incubated overnight at 37C and 5% CO2, fluorescence intensities in the assay plates were measured by an Envision (PerkinElmer, Shelton, CT) plate reader using three labels for measuring blue, green and red fluorescence at […] 460, 535 and 590nm respectively.
# On the % scale 0 is the no-effect control and ±100 the full control effect.
SMILES,"fluorescence, % of fluorescent control",Potency
CC(C(=O)O)c1ccc2c(c1)[nH]c1ccc(Cl)cc12 (stereo not given),0.0446% [at 46 µM],–
c1cnccn1,-0.163% [at 95.7 µM],–
Cc1cc(-n2nc3ccc(Cl)cc3n2)c(O)c(C(C)(C)C)c1,0.109% [at 46 µM],–
CC(C)(c1cc(Br)c(OCC(Br)CBr)c(Br)c1)c1cc(Br)c(OCC(Br)CBr)c(Br)c1 (stereo not given),0.187% [at 46 µM],–
CCOc1ccc2ccccc2c1C(=O)N[C@@H]1C(=O)N2[C@@H]1SC(C)(C)[C@@H]2C(=O)O,0.326% [at 18.6 µM],–
O=C(O)c1cc(-c2ccc(F)cc2F)ccc1O,-0.141% [at 18.6 µM],–
[Cl][Pt-2]([Cl])([Cl])[Cl],-0.119%,–
O=C(O)[C@H](O)[C@@H](O)[C@H](O[C@@H]1O[C@H](CO)[C@H](O)[C@H](O)[C@H]1O)[C@H](O)CO,0.434% [at 18.6 µM],–
CC(=O)[C@H]1CC[C@H]2[C@@H]3CCC4=CC(=O)CC[C@]4(C)[C@H]3CC[C@]12C,–,inactive
CCc1oc2ccccc2c1C(=O)c1cc(I)c(O)c(I)c1,-1.47% [at 46 µM],–
Cc1c(C)c2c(c(C)c1O)CC[C@@](C)(CCC[C@H](C)CCC[C@H](C)CCCC(C)C)O2,–,inactive
Cc1ccc(O)c(O)c1,-0.0615%,–
Cc1cc(C(C)(C)C)cc(C)c1CC1=NCCN1,0.279% [at 18.6 µM],–
CCCCCC/C=C\CCCCCCCC(=O)O,-0.667%,–
O=c1c(O)c(-c2ccc(O)cc2O)oc2cc(O)cc(O)c12,-0.0074%,–
CC(C)CCOC(=O)/C=C/c1ccccc1,0.356%,–
O=C(O)c1ccc2cc(C(=O)O)ccc2c1,-0.102%,–
O=C1CCc2ccc(OCCCCN3CCN(c4cccc(Cl)c4Cl)CC3)cc2N1,0.245% [at 46 µM],–
CC[N+](CC)(CC)CCOc1ccc(/C=C/c2ccccc2)cc1,–,inactive
O=C(O)c1cccc(C(F)(F)F)c1,-0.293%,–

SMILES,"fluorescence, % of fluorescent control",Potency
COC(=O)Nc1nc2ccc(C(=O)c3ccccc3)cc2[nH]1,0.41% [at 18.6 µM],–
Cc1cccc(C(=O)O)c1O,0.0538% [at 46 µM],–
CC(C)NC[C@@H](O)COc1ccc(CC(N)=O)cc1,-0.0486% [at 46 µM],–
CC(C)(C)C1CCC(=O)CC1,-0.413%,–
Clc1sc(Cl)c(Cl)c1Cl,0.0827%,–
CCC(CC)C(C)CCOC(C)=O (stereo not given),-0.925%,–
CC1(C)CC(O)CC(C)(C)N1,0.07% [at 95.7 µM],–
CCC(COC(=O)CCS)(COC(=O)CCS)COC(=O)CCS,-0.0031%,–
C=CC(=O)OCCOC(=O)C=C,0.0387%,–
OC12N=C(c3ccccc3)SC1Cc1cc(Cl)ccc12 (stereo not given),-0.203%,–
O=C(/C=C/c1ccc(O)c(O)c1)O[C@@H](C(=O)O)[C@@H](OC(=O)/C=C/c1ccc(O)c(O)c1)C(=O)O,0.0975%,–
CCOC(=O)NNc1ccc(N(CC)CC(C)O)nn1 (stereo not given),-0.0628% [at 46 µM],–
CCCCOC(=O)CC,-0.188%,–
COc1cc2nc(N3CCN(C(=O)c4ccco4)CC3)nc(N)c2cc1OC,0.0169% [at 46 µM],–
Cc1ccc(-c2ccccc2)cc1,-0.164%,–
FC(F)(F)c1cccc(Cl)c1,0.475%,–
COc1ccc2cc1Oc1ccc(cc1)C[C@H]1c3c(cc4c(c3Oc3cc5c(cc3OC)CCN(C)[C@@H]5C2)OCO4)CCN1C,-0.0985% [at 46 µM],–
O=C(O)CN(CCN(CC(=O)O)CC(=O)O)CC(=O)O,–,inactive
Cc1nc(-c2ccc(Cl)cc2)oc1COC(C)(C)C(=O)O,0.144% [at 46 µM],–
C/C=C/C=C/COC(=O)C(C)C,-0.277%,–
